RGS16-Gao: RGS16-Galphao interaction regulator (human); O15492+P09471; bead-based flow cytometry RGS16-Galphao binding, fluorescence; actives lie on both sides; binding response (% of control), % at 10 µM; 220,000 tested, 0.38% active; AID 1441;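 further: Galphao activated by GDP with aluminum fluoride before binding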
Target sequence (O15492 whole entry, looked up): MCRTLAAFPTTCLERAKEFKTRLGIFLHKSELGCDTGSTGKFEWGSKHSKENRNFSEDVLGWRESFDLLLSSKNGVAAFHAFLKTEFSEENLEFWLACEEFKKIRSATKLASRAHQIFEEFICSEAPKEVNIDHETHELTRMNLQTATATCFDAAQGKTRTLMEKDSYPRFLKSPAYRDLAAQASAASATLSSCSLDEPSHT
Target sequence (P09471 whole entry, looked up): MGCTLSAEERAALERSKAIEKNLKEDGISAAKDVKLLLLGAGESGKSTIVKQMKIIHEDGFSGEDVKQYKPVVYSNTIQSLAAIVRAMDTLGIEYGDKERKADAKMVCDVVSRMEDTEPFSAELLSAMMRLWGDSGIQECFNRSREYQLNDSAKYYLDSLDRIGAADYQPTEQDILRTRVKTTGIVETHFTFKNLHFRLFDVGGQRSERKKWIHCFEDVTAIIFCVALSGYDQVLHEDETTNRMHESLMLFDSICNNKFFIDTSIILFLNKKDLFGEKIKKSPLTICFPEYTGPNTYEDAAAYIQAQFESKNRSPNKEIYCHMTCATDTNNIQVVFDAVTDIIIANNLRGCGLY
RGS8-Gao reg: modulates binding of RGS8 to human Galphao | multiplexed bead flow cytometry; actives lie on both sides | response (percent of control binding), % at 10 µM | 220,000 tested, 0.34% active | AID 1423; in the data active means response below about 60% or above about 140%; inactive means in between;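 further: Galphao activated as the GDP aluminium fluoride complex binding bead-coupled RGS8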
Target sequence (P09471 whole entry, looked up): as above
Avidin fluor: compound fluoresces at 488/530 nm on avidin beads; compound fluorescence 488/530 nm, flow cytometry; hits give high values; fluorescence (KMESF) at 10 µM; 220,000 tested, 0.38% active; in the data active means fluorescence above about 47
RGS7-Gao: human RGS7-Galphao interaction regulation; P09471; binding response (% of control), % at 10 µM; Multiplexed bead flow cytometry, RGS7-Galphao binding; actives lie on both sides; 220,000 tested, 0.35% active; in the data active means binding response below about 49% or above about 150%; inconclusive means no clear call, values can overlap the other calls; inactive means in between;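 further: fluorescent Galphao held in activated GDP-AlF4 state binding bead-coupled RGS7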
GSH bead fluor: GSH bead compound fluorescence profile | fluorescence (KMESF) at 10 µM | 190,000 tested, 0.25% active | AID 1776 | GSH beads flow cytometry, compound fluorescence 488/530 nm; hits give high values; in the data active means fluorescence above about 89;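 further: glutathione beads carrying GST-tagged Bcl family fusion proteins plus one bare bead set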
RGS4-Gao reg: human RGS4-Galphao interaction regulation; P09471; Multiplexed bead flow cytometry, RGS4-Galphao binding; actives lie on both sides; binding response (% of control), % at 10 µM; 220,000 tested, 0.33% active; AID 1415; in the data active means binding response below about 49% or above about 150%; inactive means in between;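 further: fluorescent Galphao activated with aluminum fluoride binding bead-coupled RGS4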
RGS4-Gao HTS: modulates binding between human RGS4 and Galphao; shares compounds with RGS16-Gao; multiplexed bead flow cytometry, RGS–Galpha-o binding; RGS4–Galpha-o binding response, % at 10 µM; 1,600 tested, 99% active;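 further: fluorescently labeled Galpha-o bound to GDP with aluminium fluoride binding biotinylated RGS beads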
Avidin counter: interferes with biotinylated probe binding to avidin beads. streptavidin beads, fluorescein-biotin binding, flow cytometry. shares compounds with RGS16-Gao. inhibition, % at 10 µM. 1,700 tested, under 10 active;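 active means inhibition above 50%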;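 further: median green fluorescence of gated singlet beads compared with DMSO control wells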
RGS8-Gao single: RGS8-Galphao interaction regulation, single point confirmation. shares compounds with RGS16-Gao. bead-based flow cytometry RGS8-Galphao binding, fluorescence; actives lie on both sides. binding response (% of control), % at 10 µM. 1,700 tested, 3% active. AID 1836; in the data active means binding response below about 72% or above about 130%; inactive means in between;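 further: Galphao activated as GDP AlF4 complex before binding bead RGS8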
RGS7-Gao confirm: confirmation of regulators of human RGS7-Galphao interaction; bead-based flow cytometry RGS7-Galphao binding; actives lie on both sides; response (percent of control binding), % at 10 µM; AID 1837; shares compounds with RGS16-Gao; 1,700 tested, 7.8% active; in the data active means response below about 75% or above about 130%; inactive means in between;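 further: fluorescent Galphao activated with GDP and aluminum fluoride binding bead-coupled RGS7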
RGS16-Gao single: confirmation of regulators of human RGS16-Galphao interaction; shares compounds with RGS16-Gao; bead-based flow cytometry, RGS16-Galphao binding; actives lie on both sides; response (% of control binding), % at 10 µM; 1,700 tested, 4% active; in the data active means response below about 74% or above about 130%; inactive means in between;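 further: Galphao activated as the GDP aluminium fluoride complex binding bead-coupled RGS16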
RGS4-Gao single: RGS4-Galphao interaction regulation, single point confirmation. shares compounds with RGS16-Gao. RGS4-Galphao binding, multiplexed bead flow cytometry; actives lie on both sides. binding response (% of control), % at 10 µM. 1,700 tested, 4% active; in the data active means binding response below about 74% or above about 130%; inactive means in between
RGS19-Gao conf: RGS19-Galphao interaction regulation, single point confirmation; shares compounds with RGS16-Gao; response (percent of control binding), % at 10 µM; bead-based flow cytometry RGS19-Galphao binding; actives lie on both sides; AID 1841; 1,700 tested, 5% active; in the data active means response below about 50% or above about 160%; inactive means in between
Each line names hits and unclear results; the compound was inactive in the other large screens (follow-up assays come after a bar, where shown); [ ] = dose if it differs, or a comment. Most compounds without a hit are left out; they make up all but 1.2% or so of the library. Unless noted, how the calls were made is not given here.

O=C(CSc1nnc(-c2ccncc2)o1)Nc1ccccc1Cl	RGS16-Gao 250[activator], Avidin fluor 130, RGS7-Gao 215[activator] | RGS4-Gao HTS 133 | Avidin counter inactive | RGS8-Gao single inactive | RGS7-Gao confirm inactive | RGS16-Gao single inactive | RGS4-Gao single inactive | RGS19-Gao conf inactive
NC(CC(=O)O)c1ccc(Br)cc1 (stereo not drawn)	RGS16-Gao 178.7[activator] | RGS4-Gao HTS 106.5 | Avidin counter inactive | RGS8-Gao single inactive | RGS7-Gao confirm inactive | RGS16-Gao single inactive | RGS4-Gao single inactive | RGS19-Gao conf inactive
Cc1nc2ccc(F)cc2cc1C(=O)Nc1cccc(Cl)c1C	none
Cc1ccccc1/C=N/n1c(-c2cc(-c3ccccc3)n[nH]2)n[nH]c1=S	RGS8-Gao reg 41, RGS7-Gao inconclusive, RGS4-Gao reg 37 (no result: GSH bead fluor) | Avidin counter inactive | RGS8-Gao single inactive | RGS7-Gao confirm inactive | RGS16-Gao single inactive | RGS4-Gao single inactive | RGS19-Gao conf inactive
CCCCOCCCNC(=O)C1CCCCC1	RGS8-Gao reg 55 | RGS4-Gao HTS 84 | Avidin counter inactive | RGS8-Gao single inactive | RGS7-Gao confirm inactive | RGS16-Gao single inactive | RGS4-Gao single inactive | RGS19-Gao conf inactive
Cc1ccc(S(=O)(=O)N2CCN(S(=O)(=O)c3ccc4c(c3)OCCO4)CC2)cc1	RGS8-Gao reg 58 | RGS4-Gao HTS 55 | Avidin counter inactive | RGS8-Gao single inactive | RGS7-Gao confirm inactive | RGS16-Gao single inactive | RGS4-Gao single inactive | RGS19-Gao conf inactive
CCOC(=O)C1(CC2CC2)CCN(C(=O)c2cccnc2C)CC1	none
CC1=NN(C(=O)CSCc2ccccc2)C(O)(c2ccc(Cl)cc2)C1 (stereo not drawn)	RGS8-Gao reg 59, RGS7-Gao 49 | RGS4-Gao HTS 57 | Avidin counter inactive | RGS8-Gao single inactive | RGS7-Gao confirm inactive | RGS16-Gao single inactive | RGS4-Gao single inactive | RGS19-Gao conf inactive
O=C(Nc1ccc(C2=NCCN2)cc1)c1ccc(C(=O)Nc2ccc(C3=NCCN3)cc2)c(Cl)c1	RGS8-Gao reg 143[activator], RGS7-Gao inconclusive, RGS4-Gao reg 199[activator] (no result: GSH bead fluor) | Avidin counter inactive | RGS8-Gao single inactive | RGS7-Gao confirm inactive | RGS16-Gao single inactive | RGS4-Gao single inactive | RGS19-Gao conf inactive
CCc1cccc(NC(=O)Cn2c3[n+](c4ccc(C(F)(F)F)cc42)CCCCC3)c1	RGS16-Gao 238[activator], RGS8-Gao reg 147[activator] | RGS4-Gao HTS 128 | Avidin counter inactive | RGS8-Gao single inactive | RGS7-Gao confirm inactive | RGS16-Gao single inactive | RGS4-Gao single inactive | RGS19-Gao conf inactive
COc1ccc(Cl)cc1S(=O)(=O)N1CCCC1	none (no result: RGS16-Gao, RGS8-Gao reg, Avidin fluor, RGS7-Gao, RGS4-Gao reg) | Avidin counter inactive | RGS8-Gao single inactive | RGS7-Gao confirm inactive | RGS16-Gao single inactive | RGS4-Gao single inactive | RGS19-Gao conf inactive
COC(=O)CCC(=O)Nc1sc(C)c(C)c1C(N)=O	none (no result: RGS16-Gao, RGS8-Gao reg, Avidin fluor, RGS7-Gao, RGS4-Gao reg) | Avidin counter inactive | RGS8-Gao single inactive | RGS7-Gao confirm 73 | RGS16-Gao single 70 | RGS4-Gao single 69 | RGS19-Gao conf 44
O=c1cc2oc3cc(O)c(O)cc3c(-c3ccccc3O)c-2cc1O	RGS7-Gao inconclusive (no result: GSH bead fluor)
CC1CN(Cc2nnc(-c3ccccc3)o2)CC(C)O1 (stereo not drawn)	none
O=C(CSc1nncs1)NCCCc1ccccc1	none
NNC(=O)c1csc(CS(=O)(=O)c2ccc(Cl)cc2)n1	RGS7-Gao inconclusive (no result: GSH bead fluor) | Avidin counter inactive | RGS8-Gao single inactive | RGS7-Gao confirm inactive | RGS16-Gao single inactive | RGS4-Gao single inactive | RGS19-Gao conf inactive
O=C(CSC1CC(=O)N(c2ccc(C(=O)O)cc2)C1=O)Nc1ccc(Cl)cc1 (stereo not drawn)	Avidin fluor 117, RGS7-Gao 241[activator] | RGS4-Gao HTS 123 | Avidin counter inactive | RGS8-Gao single inactive | RGS7-Gao confirm inactive | RGS16-Gao single inactive | RGS4-Gao single inactive | RGS19-Gao conf inactive
Cn1c(=O)[nH]c(=O)c2c1nc(N1CCOCC1)n2CCc1ccccc1	none
Oc1ccc(N=Cc2ccc(O)c(O)c2)cc1	RGS7-Gao 49 | RGS4-Gao HTS 59 | Avidin counter inactive | RGS8-Gao single inactive | RGS7-Gao confirm inactive | RGS16-Gao single inactive | RGS4-Gao single inactive | RGS19-Gao conf inactive
CC1=CN2CC(O)CN=C2C=C1 (stereo not drawn)	none (no result: RGS16-Gao, RGS8-Gao reg, Avidin fluor, RGS7-Gao, RGS4-Gao reg) | Avidin counter inactive | RGS8-Gao single inactive | RGS7-Gao confirm inactive | RGS16-Gao single inactive | RGS4-Gao single inactive | RGS19-Gao conf inactive
C=CCSC1=NC(N)=C(C#N)C2(CCCCC2)C1C(N)=O (stereo not drawn)	none
Cc1cccc(NNC(N)=S)c1C	none
NS(=O)(=O)c1ccc(NC(=O)c2ccc(-c3ccccc3)cc2)cc1	none
CCCc1cc(=O)[nH]c(SCC(=O)c2ccc3c(c2)NC(=O)CO3)n1	RGS16-Gao 342[activator], RGS8-Gao reg 150[activator], Avidin fluor 179, RGS7-Gao inconclusive, RGS4-Gao reg 387[activator] (no result: GSH bead fluor) | Avidin counter inactive | RGS8-Gao single inactive | RGS7-Gao confirm inactive | RGS16-Gao single inactive | RGS4-Gao single inactive | RGS19-Gao conf inactive
Cc1nc(C(F)(F)F)ccc1C(=O)N1CCCCC1	RGS16-Gao 5.8, RGS8-Gao reg 31, RGS7-Gao inconclusive, RGS4-Gao reg 3.0 (no result: GSH bead fluor) | Avidin counter inactive | RGS8-Gao single inactive | RGS7-Gao confirm inactive | RGS16-Gao single inactive | RGS4-Gao single inactive | RGS19-Gao conf inactive
NC(=O)CSc1nnc(-c2ccncc2)n1-c1ccc(Cl)cc1	none
O=Cc1ccc(O)c(O)c1	none
Cc1cc(C)c2c(CC(=O)NC(C)C)coc2c1	RGS8-Gao reg 151[activator] | RGS4-Gao HTS 141 | Avidin counter inactive | RGS8-Gao single inactive | RGS7-Gao confirm inactive | RGS16-Gao single inactive | RGS4-Gao single inactive | RGS19-Gao conf inactive

Screens as filed in PubChem BioAssay.
